# Compound activity (PubChem)
# PLK1 PBD inh: inhibitors of human PLK1 polo-box domain binding | P53350 | Plk1 PBD binding of FITC phosphopeptide, fluorescence polarization | Potency, µM, for the others: max response, negative = inhibition, usual class: inhibitors | actives 2.8% (n = 360,000) | AID 720504; further: potency means the concentration at half of the fitted maximal effect; series mostly up to about 57 µM; on the % scale 0 is the no-effect control and ±100 the full control effect; nearly all actives have a fitted effect of over 65% in size
# Target sequence (P53350 whole entry, looked up, the tested form may be a part): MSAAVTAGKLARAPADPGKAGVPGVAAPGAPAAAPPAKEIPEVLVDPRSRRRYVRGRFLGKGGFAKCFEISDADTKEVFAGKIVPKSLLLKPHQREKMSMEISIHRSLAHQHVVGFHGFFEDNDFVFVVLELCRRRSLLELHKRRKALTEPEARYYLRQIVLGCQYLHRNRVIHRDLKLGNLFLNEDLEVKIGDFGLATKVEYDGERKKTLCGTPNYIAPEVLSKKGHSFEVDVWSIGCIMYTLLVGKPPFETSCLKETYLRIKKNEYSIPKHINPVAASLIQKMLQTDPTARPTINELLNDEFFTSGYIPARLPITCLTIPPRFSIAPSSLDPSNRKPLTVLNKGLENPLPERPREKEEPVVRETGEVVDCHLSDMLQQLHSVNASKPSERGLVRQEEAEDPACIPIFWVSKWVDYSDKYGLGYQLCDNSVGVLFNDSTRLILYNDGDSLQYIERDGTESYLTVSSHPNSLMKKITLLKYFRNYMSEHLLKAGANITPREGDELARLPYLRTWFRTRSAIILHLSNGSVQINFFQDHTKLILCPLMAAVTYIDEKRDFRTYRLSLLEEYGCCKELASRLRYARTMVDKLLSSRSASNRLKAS
# PI5P4Ka inh: blocks human PI5P4K alpha kinase activity; P48426; PI5P4Kalpha enzyme, ADP-Glo luminescence, 60 min; stronger effect = lower value; max response, %; actives 1.2% (n = 330,000); AID 652105; active means max response of -50% or lower; inconclusive means between -30% and -50%; inactive means -30% or higher; further: value at the top dose of about 77 µM; on the % scale 0 is the no-effect control and ±100 the full control effect
#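 PI5P4Kalpha ADP-Glo assay; 5 microM ATP final; 60 min RT reaction; HEPES pH 7.4/EGTA/CHAPS, 5% DMSO; controls lacking substrate or enzyme; luminescent end-point.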
# WRN inhibitor: WRN helicase (human) inhibition; Q14191; WRN helicase unwinding, fluorescent forked duplex, kinetic; Potency, µM (doses to about 114 µM), for inactives: at the highest dose activity change, negative = inhibition, most hits filed as inhibitors; actives 0.46% (n = 360,000); further: potency means the concentration at half of the fitted maximal effect; on the % scale 0 is the no-effect control and ±100 the full control effect; nearly all actives have a fitted effect of over 55% in size
#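 WRN at 20 nM final preincubated with compound 15 min at room temperature; reaction started with 100 nM fluorophore/quencher forked duplex oligonucleotide and 2 mM ATP final. Unwinding followed kinetically by red fluorescence (ex 525, em 598 nm).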
# VDR inh: inhibitors of human vitamin D receptor. P11473. VDR-SRC2-3 peptide fluorescence polarization, 2 h. Potency, µM, for the others: max response, negative = inhibition, most hits filed as inhibitors. actives 0.93% (n = 400,000). AID 504847; further: potency means the concentration at half of the fitted maximal effect; on the % scale 0 is the no-effect control and ±100 the full control effect
#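 Compounds are added to VDR with labelled SRC2-3 coactivator peptide and held 2 h at room temperature. Inhibition of the VDR–peptide interaction is then read as a change in fluorescence polarization.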
# FEN1 inh: inhibitors of human flap endonuclease 1; Recombinant FEN1 flap cleavage, fluorescence, 15 min; Potency, µM (top dose mostly 114 µM), for the others: top-dose activity change, negative = inhibition, actives largely listed as inhibitors; actives 0.35% (n = 390,000); P39748; further: potency means the concentration at half of the fitted maximal effect; on the % scale 0 is the no-effect control and ±100 the full control effect; nearly all actives have a fitted effect of over 65% in size
#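 Compounds are tested as a concentration series against 10 nM FEN1; after a 15 min room-temperature preincubation, 50 nM substrate starts cleavage, with plate reads at 0 and 15 min. Normalized responses are fitted by a Hill equation.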
# TCR activator: T cell receptor activation. 330,000 tested, under 10 active. primary human leukocytes, anti-CD3, IL-2 HTRF, 48 h. Potency, µM (series often up to 9.22 µM), without a hit: at the highest dose activation of IL-2 secretion, most hits filed as activators; further: % of control where 0% means no effect
#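 HTRF read-out of IL-2 secretion: europium cryptate donor excited at 320nm, d2 acceptor emission at 665nm. Cells were primary human leukocytes incubated 48 hr with compounds and a-CD3 beads, supplying TCR signal only.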
# The depositor's hits bear a star; ? = inconclusive; · = not tested or not shown; ! = repeats disagree; [ ] = dose if it differs, or a comment. Only some compounds are listed: those with a hit (about 3.7% of all), similar ones and a draw of the others. Unless noted, the call rests on the fitted dose curve; in most records, active means well fitted curve in the direction sought with a large enough effect; inconclusive means small, poorly fitted or top-dose-only effect, or another doubt; inactive means no such curve, though single readings can be large; an effect the other way counts as inactive or inconclusive.
SMILES,PLK1 PBD inh,PI5P4Ka inh,WRN inhibitor,VDR inh,FEN1 inh,TCR activator
O=S(=O)(c1ccccc1)N1CCC[C@@]2(CCN(c3ccccc3)C2)C1,·,·,·,31.6µM*,·,·
COc1ccc(C(=O)NNC(=O)c2ccccn2)cc1,1.8%,-57.5*,4.3%,-13.5%,-3.3%,-0.2%[46.1 µM]
Cc1ccc(/C=N/N=C/c2ccc(C)cc2)cc1,21.2µM*,-2.8,3.4%,-14.5%,1.2%,2.3%[46.1 µM]
Cc1sc(N/N=C/c2cc([N+](=O)[O-])ccc2O)nc1-c1ccccc1,15µM*,?,4.2%,?,15.8%,-1.5%
CC(C)Cn1nnnc1S(=O)(=O)Cc1ccccc1,·,·,·,6.4%,·,·
O=C(O)c1cccc(NC(=O)c2cn(-c3ccccc3)nc2-c2ccncc2)c1,23.8µM*,?,5.7%,-10.2%,-5.4%,1.1%
COc1ccc(N2C(=O)CC(Sc3nnc(-c4ccccc4F)n3C)C2=O)cc1 (centres undefined),23.8µM*,-0.1,-6.9%,-17.7%,-19.9%,1.2%
OCCN(CCO)c1ccc(/C=C/c2ccnc3ccccc23)cc1,·,·,·,·,-17.7%,·
CC(C)(C)OC(=O)[C@H](Cc1ccccc1)NC(=O)c1nc[nH]c1C(=O)N1CCN(c2ccccc2)CC1,21.2µM*,-0.8,-3.5%,?,-32.3%,-4.2%
Nc1nc(-c2ccc(F)cc2)cc(C(F)(F)F)n1,-10.0%,6.8,-3.9%,-10.1%,3.7%,5.5%
CC1CCC(NC(=O)CNC(=O)Cc2cccc3ccccc23)CC1 (centres undefined),23.8µM*,-8.9,12.4%,?,4.6%,-36.9%
CCC[C@@H](CN1CCC[C@H]1CN1C(N)=NC[C@@H]1Cc1ccccc1)N1C[C@@H]([C@H](C)CC)N(CCCC2CCCC2)C1=N,-14.2%,-86.7*,-21.7%,2.6%,-22.0%,-0.6%
Cc1cc(C(=O)OCC(=O)Nc2cccc(S(=O)(=O)N3CCOCC3)c2)c(C)o1,26.7µM*,-15.5,-0.3%,-17.6%,3.6%,3.9%
CCn1c(SCC(=O)c2ccc(O)c(O)c2)nnc1-c1ccccc1,-4.1%,-15.6,-31.3%,-7.0%,4.0%,-0.6%
Cc1c(C(=O)Nc2ccc3c4c(cccc24)CC3)cccc1[N+](=O)[O-],26.7µM*,1.0,6.7%,2.7%,0.6%,0.6%[46.1 µM]
COc1ccc(S(=O)(=O)Nc2cccc3ccccc23)cc1,·,·,·,22.1%,-3.0%,·
C[C@H]1[C@H](C)CC[C@]2(C=O)CC[C@]3(C)C(=CC[C@@H]4[C@@]5(C)C[C@@H](O)[C@H](O)[C@@](C)(CO)[C@@H]5CC[C@]43C)[C@H]12,·,·,·,-0.4%,·,·
COc1ccc(CCn2c(=S)[nH]c(=O)c3[nH]cnc32)cc1OC,·,·,·,1.7%,5.4%,·
S=c1[nH]nc(-c2cc(-c3ccccn3)nc3ccccc23)o1,?,?,-7.3%,-21.9%,1.1%,5.6%
Cc1c(Cl)cccc1NC(=O)Cn1nnc(-c2nc(-c3ccccc3)no2)c1N,·,·,·,4.4%,5.2%,·
O=C(CCn1c(=O)c2cccn2c2cccnc21)NCc1cccc(Br)c1,·,·,·,10.5%,-4.0%,·
CSc1nc2c(c(=O)[nH]c(=O)n2C)n1Cc1ccc(Cl)cc1,5.97µM*,?,-25.6%,89.1µM*,5.8%,·
Cc1cccc(-c2noc(-c3ccc(NCc4cccnc4)c([N+](=O)[O-])c3)n2)c1,·,·,·,-1.0%,-14.0%,·
CC(=O)N1CCC2(CC1)CN(c1cccc(-c3ccccc3)c1)C2,·,·,·,17.5%,·,·
C[C@@H]1COC(=O)O1,·,·,·,17.4%,·,·
SMILES,PLK1 PBD inh,PI5P4Ka inh,WRN inhibitor,VDR inh,FEN1 inh,TCR activator
C#CC[N+]1(CC#Cc2ccccc2)CCCCC1,-1.8%,7.8,-1.3%,1.1%,11.2%,-2.4%
NS(=O)(=O)c1cccc(NC(=S)NCc2ccc3c(c2)OCO3)c1,?,-8.3,-2.1%,-8.2%,-11.7%,-4.5%
CC1CCN(c2oc(-c3cccs3)nc2S(=O)(=O)c2ccc(Cl)cc2)CC1,·,·,·,?,-22.7%,·
O=C1N(c2ccccc2)CCN1c1ccccc1,-11.2%,6.2,1.3%,3.7%,19.8%,-1.8%
CC(CC1C(C#N)=C(N)SC(N)=C1C#N)c1ccccc1 (centres undefined),-15.6%,-66.6*,-20.2%,?,-6.0%,1.0%
COc1ccc(CNCc2c(C(=O)O)n(Cc3ccc(F)cc3)c3cc(C)ccc23)cc1OC,·,·,·,5.3%,-9.5%,·
C=CCn1c(SCc2nc3sc(C(=O)O)c(C)c3c(=O)[nH]2)nnc1-c1ccccc1,-23.6%,-66.7*,-35.4%[57.1 µM],-15.5%,-11.9%,-3.5%
Cc1cccc2c1N(CCOc1ccccc1Cl)C(=O)C2=O,-20.3%,1.0,-6.0%,?,8.1%,-2.1%[46.1 µM]
Cc1cc(/C=C2\SC(=S)NC2=O)c(C)n1-c1ccc(O)cc1,-18.2%,-83.1*,?,-1.3%,-3.1%,5.0%
N#CC1=C2Nc3ccccc3N2C(=O)NC1(c1ccccc1)C(F)(F)F (centres undefined),23.8µM*,-7.8,2.2%,-24.4%,1.9%,3.5%
COc1cccc(C(c2c(O)nc(SC)n(C)c2=O)c2c(O)nc(SC)n(C)c2=O)c1,-26.5%,-12.7,-17.8%,9.6%,9.9%,0.9%
Cc1ccccc1-c1cc(C(=O)Nc2sc(C)c(C)c2C(N)=O)c2ccccc2n1,26.7µM*,?,-24.5%,-1.2%,-17.4%,0.4%
CC(C)c1ccc(Cn2cnc3c(cnn3C(C)(C)C)c2=O)cc1,·,·,·,·,-17.8%,·
CCOc1ccc(N2C(=O)CC(N3CCN(c4ccccc4F)CC3)C2=O)cc1 (centres undefined),26.7µM*,-6.9,1.5%,-12.8%,4.9%,-0.4%
CCCC(=O)Nc1nnc(S(=O)(=O)N(C)Cc2ccco2)s1,26.7µM*,-8.6,11.8%,?,4.9%,-0.4%
CSc1nc(NCCN(C)C)c2sc3nc(-c4ccco4)c4c(c3c2n1)CCC4,-12.0%,-10.2,-21.8%,7.9%,?,-6.3%
COc1cccc([C@@H]2Oc3ccc(OC)cc3C[C@H]2O)c1,·,·,·,-0.9%,·,·
CCOC(=O)N1CCN(C(=O)CCSc2ccc(C)cc2)CC1,3.36µM*,?,-1.5%,-19.4%,3.1%,-3.3%[46.1 µM]
COc1ccc(OC)c2sc(Cl)nc12,18.9µM*,-1.7,1.9%,12.3%,6.6%,7.3%
Oc1cc2cc(-c3csc(-c4ccc(F)cc4)n3)cc3c2n1CCC3,·,·,·,·,-0.9%,·
CCN(CC)C(=S)SCC(=O)c1ccc(F)cc1,29.9µM*,-1.2,-8.6%,3.3%,-20.0%,-2.6%
O=c1[nH]c(=S)[nH]c2sccc12,15µM*,?,18.5%,-24.5%,-1.3%,·
O=C1NC[C@H](c2ccccc2)N1,·,·,·,18.2%,·,·
